This is a sample that favours compounds with a hit; in the whole collection about 2.5% have one here.
ASK1 inh = ASK1 kinase inhibitors, primary screen, biochemical, AlphaScreen; Mitogen-activated protein kinase kinase kinase 5 (Homo sapiens), Q99683; AID 1159602, 2016; inhibition, % at 7.44 µM; AlphaScreen MKK6 phosphorylation by ASK1, luminescence; actives 0.99% (n = 22,000); in the data active = inhibition above about 35%
ULK1 primary = ULK1 kinase inhibitors, primary screen, biochemical, AlphaScreen; Serine/threonine-protein kinase ULK1 (Homo sapiens), O75385; AlphaScreen Atg13 phosphorylation by ULK1, luminescence; inhibition, % at 5.96 µM; actives 1.9% (n = 30,000); AID 1259251, 2017; in the data active = inhibition above about 43%
Of the large screens only hits and unclear results are named; the others gave an inactive call.

CCOC(=O)c1ccccc1O	ULK1 primary 54 (no result: ASK1 inh)
CC(=O)N(CN1C(=O)c2ccc([N+](=O)[O-])cc2C1=O)c1cccc(F)c1	none (no result: ASK1 inh)
c1cc(OCCN2CCCCC2)cc(-c2n[nH]c3ccc(-c4ncn[nH]4)cc23)c1	ULK1 primary 44.9
c1cncc(CNc2cc(NC3CC3)ncn2)c1	none
CC(C)n1cnc2c(NCc3ccccc3)nc(-c3ccc(C(N)=O)cc3)nc21	none
COc1cc(Nc2cc(Nc3ccccc3)ncn2)cc(OC)c1OC	none
OCc1ccccc1Nc1ccnc(Nc2ccc(N3CCOCC3)cc2)c1	none
NC(C(=O)N1CCC(Nc2ccc3[nH]ncc3c2)CC1)c1cccc(F)c1 (stereo unspecified)	none
O=C1c2cccc(O)c2C(=O)c2c(O)cccc21	none (no result: ASK1 inh)
CC(=O)Nc1ccc(Nc2ccnc(Nc3ccc(C(F)(F)F)cc3)n2)cc1	none
Cc1cc(-c2cccc3cnc(Nc4ccc(-n5cnc(C)n5)cc4)nc23)ccn1	none
CNC(=O)c1ccccc1Nc1cc(NC(=O)Cc2cccc(F)c2)ncc1C(F)(F)F	ULK1 primary 54.8
C/C(CC(=O)NCc1ccc(Cl)cc1)=N\NC(=O)c1ccccc1F	none (no result: ASK1 inh)
Cn1ncc(-c2ccnc(Nc3ccc(N4CCOCC4)cc3)c2)c1Nc1ccccc1	none
COC1=C(N)C(=O)c2nc(-c3nc(C(=O)O)c(C)c(-c4ccc(OC)c(OC)c4O)c3N)ccc2C1=O	ULK1 primary 83.7 (no result: ASK1 inh)
Nc1ccc(O)c(N)c1	none (no result: ASK1 inh)
COc1cc(Nc2nc(NCCc3ccc(O)cc3)c3[nH]cnc3n2)cc(OC)c1OC	ULK1 primary 75
Cc1cnc(-c2ccc(C(=O)N3CCN(C)CC3)cc2)nc1Nc1ccc(N2CCOCC2)cc1	none
CCCNc1nc(Nc2ccc3ncccc3c2)nc2nc[nH]c12	ULK1 primary 49.0
NC(=O)c1ccccc1Nc1cc(NC(=O)Cc2ccc(F)cc2)ncc1C(F)(F)F	none
O=C(Nc1nnc2n1CCCS2)c1ccc(Cl)cc1	none (no result: ASK1 inh)
CCCNc1nc(Nc2cccc(N(C)C)c2)nc2c1ncn2Cc1ccc(C(F)(F)F)cc1	none
Cc1ncn(-c2ccc(Nc3ncc4cccc(-c5ccc(N6CCOCC6)nc5)c4n3)cc2)n1	none
COc1cc(Nc2nc(NCCO)c3[nH]cnc3n2)cc(OC)c1OC	ULK1 primary 63
Cc1cc(Nc2ccccc2)nc(Nc2ccncn2)n1	none
C[N+](C)(C)C[C@H](O)CC(=O)O	none (no result: ASK1 inh)
C=C(NC(=O)C(=C)NC(=O)c1csc(C2=NC3c4csc(n4)C4NC(=O)c5csc(n5)C(C(C)(O)C(C)O)NC(=O)C5CSC(=N5)C(=CC)NC(=O)C(C(C)O)NC(=O)c5csc(n5)C3(CC2)NC(=O)C(C)NC(=O)C(=C)NC(=O)C(C)NC(=O)C(C(C)CC)NC2C=Cc3c(C(C)O)cc(nc3C2O)C(=O)OC4C)n1)C(N)=O (stereo unspecified)	ULK1 primary 43 (no result: ASK1 inh)
NC(=O)c1ccc2[nH]nc(-c3cccc(OCCN4CCCCC4)c3)c2c1	ULK1 primary 61
O=C(OCCO)c1ccccc1O	none (no result: ASK1 inh)
CC(C)COCC(CN(Cc1ccccc1)c1ccccc1)N1CCCC1 (stereo unspecified)	none (no result: ASK1 inh)
CN(C)CCOc1cc(-c2ccncc2)ccc1NC(=O)C1CCc2ccccc2C1 (stereo unspecified)	none
Cc1c[nH]c(=O)c2cccc(S(=O)(=O)N3CCCNC[C@@H]3C)c12	ULK1 primary 47
CC(=O)Nc1ccc(Nc2nc(Nc3ccncc3)nc3c2ncn3-c2ccsc2)cc1	none
Cc1cnc(Nc2ccc(N3CCOCC3)cc2)nc1NCCCN1CCCC1=O	ULK1 primary 44.2
O=C(c1cc(O)c(O)c(O)c1)c1ccc(O)c(O)c1O	ULK1 primary 83.3 (no result: ASK1 inh)
COCCNC(=O)c1ccc2cncc(-c3ccsc3)c2n1	ULK1 primary 53 (no result: ASK1 inh)
Clc1ccc2c(c1)Nc1ccccc1S2	none (no result: ASK1 inh)
COc1ccc(-c2ncc(C)c(Nc3ccc(N4CCOCC4)cc3)n2)cn1	none
Cc1ccc(-c2cccc3cnc(Nc4ccc(C(=O)N5CCN(C)CC5)cc4)nc23)cn1	ULK1 primary 58
COc1ccc(CC(=O)Nc2cc(Nc3ccccc3C(N)=O)c(C(F)(F)F)cn2)cc1	ULK1 primary 76.1
CC(=O)N1CCC(Nc2ncc3cccc(-c4ccc(C)nc4)c3n2)CC1	none
O=C(Nc1ccc(N2CCOCC2)cc1)c1cccc(Nc2ccncc2)c1	ULK1 primary 69.5
O=C(O)/C(=C\c1ccc(Cl)cc1)NC(=O)c1ccccc1	none (no result: ASK1 inh)
O=C(OC[C@H]1O[C@H](OC(=O)c2cc(O)c(O)c(OC(=O)c3cc(O)c(O)c(O)c3)c2)[C@H](OC(=O)c2cc(O)c(O)c(OC(=O)c3cc(O)c(O)c(O)c3)c2)[C@@H](OC(=O)c2cc(O)c(O)c(OC(=O)c3cc(O)c(O)c(O)c3)c2)[C@@H]1OC(=O)c1cc(O)c(O)c(OC(=O)c2cc(O)c(O)c(O)c2)c1)c1cc(O)c(O)c(OC(=O)c2cc(O)c(O)c(O)c2)c1	ULK1 primary 85.6 (no result: ASK1 inh)
CN(C)CCN(C)c1nc(C2COc3ccccc3O2)nc2ccc(-c3cn[nH]c3)cc12 (stereo unspecified)	none
O=C(Cc1ccccc1)Nc1cc(-c2ccnc(Nc3ccc(N4CCOCC4)cc3)c2)nn1CCc1ccccc1	none
FC(F)(F)c1ccc(Cn2cnc3c(NCc4nc5ccccc5[nH]4)nc(N4CCN(c5ccccn5)CC4)nc32)cc1	none
COc1ccc(CCNc2nc(Nc3nc4ccccc4n3C)nc3c2ncn3C2CCCCC2)cc1	none
O=C(NCc1cccnc1)c1cccc(-c2cccs2)c1	none
Cn1nccc1Nc1ccc(-n2cc(CC(=O)Nc3ccc4c(c3)OCO4)c3ccccc32)nn1	none
O=C(NC1CC1)c1ccc2nc(Br)sc2c1	none
Cc1cc2c(NC3CCCN(C(=O)C(O)c4ccc(Cl)cc4)C3)cccc2nn1 (stereo unspecified)	ULK1 primary 52
COc1cc2nc(N3CCCC3CO)nc(NC3CC3)c2cc1OC (stereo unspecified)	none
COc1cc(Nc2nc(N3CCc4ccccc4C3)nc3c2ncn3C2CCCCC2)cc(OC)c1OC	none
CC(C)n1cnc2c(Nc3ccccc3)nc(-c3ccc(C(N)=O)cc3)nc21	ULK1 primary 68
CNC(=O)c1ccccc1Nc1cc(NC(=O)Cc2ccccc2OC)ncc1C(F)(F)F	ULK1 primary 51.3
c1cc(Nc2ccc(N3CCOCC3)cc2)cc(Nc2ccc(N3CCOCC3)cc2)n1	none
Oc1cccc2[nH]ccc12	none (no result: ASK1 inh)
COc1cc(Nc2ncc(C)c(NCCCN3CCCC3=O)n2)cc(OC)c1OC	ULK1 primary 76.3
CC(C)n1cnc2c(Nc3ccc4c(c3)OCO4)nc(Nc3cnccn3)nc21	ULK1 primary 48.8
Cc1nc(C)n(-c2ccc(Nc3ncc(Br)c(-c4cnn(C)c4)n3)cc2)n1	ULK1 primary 87
NC(=O)c1ccccc1Nc1nc(Nc2ccc(N3CCCC3=O)cc2)ncc1Cl	ULK1 primary 92
CNC(=O)c1ccccc1Nc1cc(Nc2ccc(F)cc2OC)ncc1C(F)(F)F	ULK1 primary 87
Cn1nnc2c(C(N)=O)ncn2c1=O	none (no result: ASK1 inh)
CCCc1nc(C(C)(C)O)c(C(=O)OCc2oc(=O)oc2C)n1Cc1ccc(-c2ccccc2-c2nn[nH]n2)cc1	none (no result: ASK1 inh)
O=C(Cc1cn(-c2ccc(Nc3ccc4ncccc4c3)nn2)c2ccccc12)Nc1ccc(N2CCOCC2)cc1	none
N[C@@H](Cc1ccc(Br)cc1)C(=O)N1CCC(Nc2ccc3[nH]ncc3c2)CC1	none
O=C(NCCCN1CCCC1=O)c1csc(Br)n1	none
CN(C)c1cccc(Nc2nc(NCCO)c3ncn(Cc4ccc(C(F)(F)F)cc4)c3n2)c1	ULK1 primary 54
O=C(Nc1ccc(N2CCOCC2)cc1)c1csc(Nc2ncccn2)n1	ULK1 primary 53
NC(=O)c1ccc(-c2cccc(C(=O)Nc3ccccc3)n2)cc1	none
COc1ccc(Nc2ncc(Cl)c(Nc3ccccc3-c3ccn(C)n3)n2)cc1	none
O=C(NCCN1CCOCC1)c1ccnc(NCc2ccc3c(c2)OCO3)c1	none
CC(C)n1cnc2c(Nc3ccc(N4CCOCC4)cc3)nc(NCc3ccc4c(c3)OCO4)nc21	none
Cc1cc(Nc2ccccc2)nc(-c2c(C)nn(C)c2C)n1	none
COc1ccc(CCNc2nc(Nc3ncccn3)nc3c2ncn3-c2ccccc2)cc1	none
O=C(Nc1ccc2c(c1)OCO2)c1cnc(N2CCCC2CO)s1 (stereo unspecified)	none

Screening results from PubChem.
